Measured values from PubChem BioAssay (NCI).
The panel holds about 83,000 compounds, 20% with a hit somewhere; the sample as a whole holds those more often.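 The test compound was applied at a single concentration to cells in 96-well plates for 48 hours, and percent growth was recorded.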 Values without a mark were called inactive. The source made the active and inactive calls. Rule for the calls: active = growth percent below 10; inactive = the rest.

Assays:
Assay in all cases: NCI-60 one-dose screen, 48 h (100 = growth as untreated, 0 = no growth, -100 = all killed)
Settings in all cases: 10 µM unless noted
HCT-15 colon = system: HCT-15 colon
HT29 colon = system: HT29 colon
SNB-75 CNS = system: SNB-75 CNS
SNB-19 CNS = system: SNB-19 CNS
U251 CNS = system: U251 CNS
PC-3 prostate = system: PC-3 prostate
SK-MEL-5 melanoma = system: SK-MEL-5 melanoma
UACC-62 melanoma = system: UACC-62 melanoma
LOX IMVI melanoma = system: LOX IMVI melanoma
SK-MEL-28 melanoma = system: SK-MEL-28 melanoma

| SMILES | growth (HCT-15 colon) | growth (HT29 colon) | growth (SNB-75 CNS) | growth (SNB-19 CNS) | growth (U251 CNS) | growth (PC-3 prostate) | growth (SK-MEL-5 melanoma) | growth (UACC-62 melanoma) | growth (LOX IMVI melanoma) | growth (SK-MEL-28 melanoma) |
| --- | --- | --- | --- | --- | --- | --- | --- | --- | --- | --- |
| O=C1N/C(=N\c2nccs2)S/C1=C\c1ccc([N+](=O)[O-])cc1 | 16% | 17.2% | 34.1% | 9.41% (active) | 7.89% (active) | 17.6% | -8.09% (active) | 2.3% (active) | 12.5% | 6.49% (active) |
| COc1ccc(N=Nc2c(N)nn3c(-c4ccc(OC)c(OC)c4)ccnc23)cc1 | 91.7% | 68.5% | 82.3% | 74.1% | 69.3% | 87.5% | 77.4% | 64.3% | 86.1% | 86.4% |
| CC(C)(C)C(=O)c1c2c(c3ccc4c5ccccc5ccc4n13)C(=O)c1ccccc1C2=O | 81.7% | 111% | 122% | 88.7% | 98.5% | 83% | 78.8% | 97.2% | 73.2% | 105% |
| Nc1nn2c(-c3cc4cc(Br)ccc4oc3=O)ccnc2c1N=Nc1ccc(S(N)(=O)=O)cc1 | 103% | 92.4% | 116% | 41.6% | 28.1% | 87.5% | 63.7% | 83.7% | 63.8% | 80.7% |
| CCCCN1C(=O)/C(=C\C(=O)c2cc3ccccc3oc2=O)c2ccccc21 | 2.32% (active) | 71.2% | 61.6% | 91.3% | 88.2% | 83.3% | 84.5% | 65.8% | 57% | 52.2% |
| Cn1cc(-c2cc(N)n3nc(-c4c[nH]c5ccccc45)cc3n2)c2ccccc21 | -68.5% (active) | -68.2% (active) | -46.8% (active) | -88.7% (active) | -93.1% (active) | -50.2% (active) | -92.5% (active) | -96.5% (active) | -78.2% (active) | -98.8% (active) |
| COc1ccc2c(c1)C(Sc1ccc(Br)cc1)c1c(nc(N)c(C#N)c1N)O2 (stereo not given) | 76.3% | 91.1% | 80.4% | 80.6% | 77.2% | 48.2% | 85.6% | 76.4% | 16.7% | 104% |
| O=C(Nc1nc2ccccc2s1)Nc1ccccc1Cl | 94.3% | 98.5% | 20.4% | 70.4% | 55.7% | 85.3% | 95.3% | 93.8% | 79.4% | 102% |
| CC(C)(C)C(=O)C1CC(C#N)=C2C=Cc3c(ccc4ccccc34)N21 (stereo not given) | 88.3% | 90.4% | -5.13% (active) | 60.1% | 75.2% | 80% | 91.1% | 91.1% | 95.5% | 106% |
| CC(=O)Nc1ccc(S(=O)(=O)Nc2ccc(-c3ccc4c(c3)NC(=O)/C4=C\c3ccc[nH]3)cc2)cc1 | 98.3% | 118% | 108% | 73% | 89.2% | 91.4% | 92.6% | 68.7% | 85.2% | 83.6% |
| Cn1cc(-c2cc3nc(-c4cn(C)c5ncccc45)cc(N)n3n2)c2cc(F)ccc21 | 69% | 6.68% (active) | 52.9% | 8.57% (active) | -41.8% (active) | 32.5% | 78.2% | 80.3% | 44.4% | 92.8% |
| COc1cc(NC(=O)C(C)C)ccc1C(=O)NC(=S)Nc1ccc(S(N)(=O)=O)cc1 | 108% | 101% | 95.5% | 80.8% | 72% | 115% | 114% | 96.2% | 102% | 114% |
| COc1ccc(-c2cc(C(=O)N=Nc3c(O)[nH]c4ccc(Cl)cc34)c3ccccc3n2)cc1OC | 101% | 117% | 118% | 97.1% | 100% | 103% | 111% | 89.8% | 90.9% | 110% |
| O=C(Cc1c(-c2ccccc2[N+](=O)[O-])n(-c2ncnc3c2c(-c2ccccc2)c(-c2ccccc2)n3Cc2ccccc2)[nH]c1=O)c1ccc(Cl)c(Cl)c1 | 46.9% | 18.4% | 14% | 16.8% | 28.1% | 8.7% (active) | -45.3% (active) | -9.59% (active) | 14.9% | 27.8% |
| COc1ccccc1/C=C/c1cccc(NC(=S)NCCCCN(C)C)c1 | -100% (active) | -59% (active) | -80.1% (active) | -84.1% (active) | -64.7% (active) | -46.9% (active) | -97% (active) | -98.5% (active) | -98.4% (active) | -98.8% (active) |
| C=CCSc1nnc(-c2c(C)nc3sccn23)o1 | 92.7% | 96.1% | 69.1% | 82.7% | 88% | 88.9% | 95.5% | 74.4% | 95.5% | 96.7% |
| O=C(CSc1nnc(-c2ccc(-c3nc4ccc(Cl)cc4[nH]3)cc2)o1)Nc1ccccc1 | 25.2% | 41% | -16.8% (active) | -42.4% (active) | -79.2% (active) | -13.6% (active) | 13.2% | 7.34% (active) | -65.6% (active) | -89.2% (active) |
| Cc1[nH]nc2ccc3nc(-c4cnn(CCO)c4)c4c(c3c12)CCCC4 | 23.3% | 31.3% | 31.9% | 74.4% | 57.2% | 40.4% | 31.7% | 34.8% | 25.1% | 75.6% |
| Cn1cc(-c2cc3nc(-c4cn(C)c5ncc(Br)cc45)cc(N)n3n2)c2cc(F)ccc21 | 8.7% (active) | -28.5% (active) | 24.9% | 58.3% | -26.1% (active) | 19.2% | 40.4% | -7.29% (active) | -69.7% (active) | 22.6% |
| CN1CCN(CCS(=O)(=O)Nc2cc(-c3ccc4ncnc(Nc5ccc(F)c(Cl)c5)c4c3)cnc2Cl)CC1 | 24.5% | 12% | 22.1% | 10.1% | 16.5% | 20.2% | -75.9% (active) | -3.28% (active) | -57.5% (active) | 4.33% (active) |
